CYP2C19 act – cytochrome P450 2C19 (human) activation; activation factor at 5 µM; P33261; AID 1025; recombinant CYP2C19, luciferin-H EGE luminescence; active compounds read high; 0 = fully inhibited enzyme, 1 = untreated enzyme; 96,000 tested, under 10 active;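 active = activation factor of at least 2 at 5 µM in the primary screen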;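 note: 0 = wells with 2.5 mM tranylcypromine and 1 = vehicle-only wells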
Target sequence (P33261 whole entry, looked up): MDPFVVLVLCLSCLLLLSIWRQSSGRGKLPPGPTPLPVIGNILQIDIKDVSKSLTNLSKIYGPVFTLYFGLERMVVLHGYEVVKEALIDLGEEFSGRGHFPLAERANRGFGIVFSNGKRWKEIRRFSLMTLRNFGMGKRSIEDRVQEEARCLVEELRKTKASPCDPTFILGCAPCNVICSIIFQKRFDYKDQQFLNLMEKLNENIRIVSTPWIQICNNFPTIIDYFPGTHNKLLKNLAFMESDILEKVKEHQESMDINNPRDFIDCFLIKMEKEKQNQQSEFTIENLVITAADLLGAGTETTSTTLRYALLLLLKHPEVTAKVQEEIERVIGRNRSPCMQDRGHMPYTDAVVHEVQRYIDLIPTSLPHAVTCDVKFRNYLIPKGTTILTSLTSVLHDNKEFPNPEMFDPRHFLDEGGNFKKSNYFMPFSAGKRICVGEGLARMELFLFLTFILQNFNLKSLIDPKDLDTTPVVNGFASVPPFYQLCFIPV
MRP reversal – MRP-mediated drug resistance reversal; 85,000 tested, 0.04% active; differential viability (reversal), % at 10 µM; H69AR cells + 2 uM doxorubicin, CellTiter-Glo, 72 h;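 active = viability drop by adding the cancer drug above about 55%, with treated viability meeting a 40% cutoff, limit read from the data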;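 note: viability without doxorubicin minus viability with 2 µM doxorubicin for each compound; larger differential means the compound sensitizes cells more to doxorubicin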
MRP-1 activ – MRP-1 activation; viability increase, % at 10 µM; H69AR cells + doxorubicin, viability rescue, CellTiter-Glo; 140,000 tested, 0.61% active;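 active = viability gain under doxorubicin at or above a set limit, the compound median plus 3 SD, cut at about 4.7% in these data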;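 note: MRP-1 overexpressing cells given doxorubicin 25 µM after compound pretreatment; 18-22 h compound pretreatment then 72 h with doxorubicin before readout; 0% = doxorubicin-only wells and 100% = vehicle-treated cells without doxorubicin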
CYP2C19 inh – blocks human cytochrome P450 2C19; CYP2C19 Supersomes, luciferin-H EGE luminescence, 30 min; P33261; 96,000 tested, 21% active; inhibition, % at 5 µM;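 active = CYP2C19 inhibition above a set limit at 5 µM in the primary screen, cut at about 50% in these data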;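 note: plate controls were negative control wells for no effect and 2.5 mM tranylcypromine positive control for full effect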
CYP2C9 activ – increases human cytochrome P450 2C9 activity; recombinant CYP2C9, luciferin-H conversion, luminescence; active compounds read high; factor 1 = untreated enzyme, 0 = blocked; activation factor at 5 µM; 96,000 tested, 1.4% active; P11712;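 active = activation factor of 2 or more for CYP2C9 at a 5 µM dose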;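 note: 0 = sulfaphenazole-blocked wells and 1 = vehicle-only wells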
CYP2C9 inhib – inhibitors of human CYP2C9 | CYP2C9 Supersomes, luciferin-H conversion, luminescence | inhibition, % at 5 µM | 96,000 tested, 20% active;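 active = blocking of liver enzyme CYP2C9 beyond about 50% at 5 µM, limit read from the data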
Numbers without * were called inactive; / = no result given. An excerpt weighted towards active compounds, which were near 21% of everything screened.

SMILES | CYP2C19 act | MRP reversal | MRP-1 activ | CYP2C19 inh | CYP2C9 activ | CYP2C9 inhib
COc1ccc(Nc2nc(-c3cccc([N+](=O)[O-])c3)nc3ccccc23)cc1 | / | / | -3 | / | / | /
COC(=O)/C=C1\S/C(=N/NC(=O)c2ccccc2)NC1=O | 0.9 | / | -1 | 7 | 0.2 | 81*
CCOC(=O)C1CCN(C(=O)Cn2cc(C(=O)C3CC3)c3ccccc32)CC1 | 1.2 | -29 | -2 | -16 | 1.3 | -30
CCOC(=O)c1c(-c2ccc(OC)cc2)csc1/N=C/N(C)C | / | / | -2 | / | / | /
O=C1NC(=O)/C(=C\c2ccc(Oc3ccc([N+](=O)[O-])cn3)cc2)S1 | / | / | -2 | / | / | /
Cc1ccc(S(=O)(=O)n2nc(-c3ccc(Cl)cc3)nc2NCc2ccco2)cc1 | 0.3 | 0 | -1 | 68* | 0.5 | 48
Cc1noc(C)c1S(=O)(=O)N1CCCC(C(=O)N2CCc3ccccc3C2)C1 (configuration not stated) | 0.3 | -15 | -2 | 74* | 0.5 | 47
O=C(CNC1=NCCC1)c1ccc(Cl)cc1 | / | / | 2 | / | / | /
CCOC(=O)COc1ccc(C(=O)NC2CCCCC2)cc1 | 0.8 | -2 | 0 | 22 | 3* | -202
Cc1cccc(-n2c(CNC(=O)c3ccccc3)nnc2SCC(=O)Nc2nccs2)c1 | 1.1 | 3 | -2 | -14 | 0.9 | 7
CCCNS(=O)(=O)c1ccc(CCC(=O)Nc2ccc3c(c2)OCCO3)cc1 | / | / | -2 | / | / | /
COc1ccccc1-c1c(C(F)(F)F)oc2cc(OS(C)(=O)=O)ccc2c1=O | / | / | -2 | / | / | /
c1ccc2c(c1)OCC(CNc1ncnc3sccc13)O2 (configuration not stated) | / | / | 0 | / | / | /
COc1cc(OC)c(-c2cc(C(=O)O)ccc2OC)c(OC)c1 | / | / | -1 | / | / | /
CSc1nnc(-c2sc(-c3ccccc3)nc2C)n1C | 0.6 | / | 0 | 42 | 0.3 | 72*
OC(CN1CCOCC1)CN(c1ccccc1)c1ccccc1 (configuration not stated) | 0.3 | -5 | -5 | 70* | 0.4 | 65*
Cc1ccc(C)n1-c1nc(=S)[nH][nH]1 | 0.2 | 5 | 0 | 76* | 0.1 | 88*
CCC(C)(C)n1nnnc1CN(Cc1ccco1)Cc1cc2cc3c(cc2[nH]c1=O)OCO3 | 0.7 | 12 | -1 | 31 | 0.9 | 10
CC(C)CSc1ncnc2c1oc1nc3c(cc12)COC(C)(C)C3 | 0.8 | -6 | -2 | 21 | 0.3 | 72*
COc1ccc(C(=O)CN2C(=O)c3ccccc3C2=O)c(OC)c1C | 0.2 | 6 | 0 | 83* | 0.3 | 72*
O=C(NCCN1CCN(c2ccccc2)CC1)c1cccc(Br)c1 | 0.5 | -9 | 0 | 53* | 0.6 | 45
COc1cccc(CNCCSc2nnnn2C)c1 | 0.3 | -3 | -1 | 71* | 1.1 | -11
CSc1n[nH]c(NCc2ccc(C)cc2)n1 | / | 9 | 0 | / | / | /
CC1=CC(C)(C)N2C(=O)C3(SCC(=O)N3c3ccc(F)cc3)c3cc(C)cc1c32 (configuration not stated) | 0.5 | 4 | -2 | 48 | 0.4 | 63*
COc1cccc(NC(=O)CSc2nncn2-c2ccccn2)c1 | 0.4 | / | -2 | 62* | 0.8 | 22
SMILES | CYP2C19 act | MRP reversal | MRP-1 activ | CYP2C19 inh | CYP2C9 activ | CYP2C9 inhib
Cc1cccc(NS(=O)(=O)c2ccc3c(c2)OCCO3)c1 | 0 | -17 | -4 | 100* | 0.8 | 18
Cc1cc(C)c2c(=O)n(CC(=O)NCCCN3CCN(c4ccccc4F)CC3)sc2n1 | 0.6 | -1 | -6 | 38 | 0.3 | 65*
O=C(CSc1nnc(-c2c[nH]c3ccccc23)o1)N1CCCCC1 | 0.6 | 15 | 0 | 41 | 0.9 | 7
O=C(CCNc1cccc(Cl)c1)c1ccco1 | 0.2 | -47 | -5 | 85* | 0.6 | 36
CCOc1cc(C)c(S(=O)(=O)N2CCCC2)cc1C | / | 10 | -4 | / | / | /
CC(C)(C)c1ccc(S(=O)(=O)Nc2ccc(Cc3ccncc3)cc2)cc1 | / | / | 2 | / | / | /
COC(=O)c1sccc1NC(=S)N1CCN(c2ccccc2F)CC1 | / | / | 0 | / | / | /
COc1ccc(C2=NOC(C(=O)NCCCn3ccnc3)C2)cc1 (configuration not stated) | 0.2 | -3 | -1 | 84* | 0.2 | 84*
COc1cc(C(=O)Nc2ccc(Br)cc2C(=O)c2cc(OC)c(OC)c(OC)c2)cc(OC)c1OC | 0.3 | / | -3 | 68* | 0.1 | 93*
Cc1cc(C(=O)N2CCN(C(c3ccccc3)c3ccccc3)CC2)on1 | 0.3 | 3 | -1 | 69* | 0.2 | 77*
COc1ccccc1-c1c(C)nn2c(N3CCCCCC3)cc(C)nc12 | 0.9 | / | -3 | 6 | 0.9 | 9
Nn1c(SCC(=O)Nc2ccc3c(c2)OCO3)nnc1-c1ccccc1 | 0.7 | -9 | -1 | 28 | 0.5 | 51*
C/C(=N\NC(=S)Nc1cc(S(=O)(=O)N2CCOCC2)ccc1Cl)c1ccccc1F | / | / | 1 | / | / | /
c1coc(-c2nnc(SCc3nc4ccccc4[nH]3)o2)c1 | 0.6 | 13 | -3 | 39 | 0.7 | 28
Cc1ccc(OCC(=O)NC2CCCC2)c(C)c1 | 0.5 | 11 | -1 | 47 | 0.9 | 6
O=C(CCCOc1ccc(Cl)cc1)Nc1nncs1 | 0.3 | / | -1 | 68* | 0.3 | 68*
COc1cc2c(cc1OC)CN(C(=S)Nc1ccc(C)cc1C)CC2 | / | / | 0 | / | / | /
CCN(CCNC(=O)CC1Oc2ccccc2NC1=O)c1ccccc1 (configuration not stated) | 0.4 | 20 | -1 | 61* | 1.6 | -62
CCC(CO)NC1=C([N+](=O)[O-])C(=O)CC(C)(C)C1 (configuration not stated) | / | / | -2 | / | / | /
CCC(=O)Nc1ccc(/C(C)=N\NC(=O)c2ccc(OC)cc2)cc1 | / | / | 0 | / | / | /
Cc1cc(C)n(C(=O)CN2C(=O)COc3ccccc32)n1 | 0.2 | 11 | 0 | 80* | 0.4 | 57*
CC1=NCCN1S(=O)(=O)c1cc(Cl)ccc1Cl | 0.5 | 2 | -1 | 51* | 2.8* | -178
Cc1cc(C)c2c(CC(=O)N(CCC#N)Cc3cccnc3)coc2c1 | 0.5 | -10 | -3 | 51* | 1.3 | -25
Cc1ccc(-n2c(C)nnc2SCC(=O)N2CCc3ccccc3C2)cc1 | / | / | 0 | / | / | /
N#Cc1c(N)nc2c(c1-c1cccc(O)c1)CCCCCC2 | 0.7 | -29 | -2 | 31 | 0.5 | 54*
CCCN(CCC)C(=O)C[n+]1cccc(/C=N/O)c1 | / | / | 2 | / | / | /
O=C1CCCN1CC(CN1CCOCC1)Sc1nc2ccccc2c(=O)n1-c1ccccc1 (configuration not stated) | 0.1 | 9 | / | 88* | 0.1 | 93*
